Only some compounds are listed: those with a hit (about 10% of all), similar ones and a draw of the others.
HP1b chromo inh – blocks HP1-beta chromodomain binding to methylated histone tails. AID 540317. 390,000 compounds, 0.56% hits. Potency, µM (series often up to 114 µM), without a hit: top-dose activity change, negative = inhibition, actives largely listed as inhibitors. AlphaScreen HP1-beta / biotin-H3K9me3 peptide binding. P83916; also: nearly all actives have a fitted effect of over 70% in size
Target sequence (P83916 whole entry, looked up): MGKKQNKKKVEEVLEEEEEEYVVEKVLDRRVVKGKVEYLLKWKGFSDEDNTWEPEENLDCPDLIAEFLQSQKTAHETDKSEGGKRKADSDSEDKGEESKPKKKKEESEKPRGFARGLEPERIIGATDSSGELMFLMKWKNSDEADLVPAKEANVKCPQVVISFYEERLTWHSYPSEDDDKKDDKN
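HP1-beta protein (50 nM final) preincubated 30 min at room temperature with biotinylated H3(1-18)K9me3 peptide (50 nM) in PBS pH 7.4, 0.01% Tween-20, then compound added for 30 min. AlphaScreen streptavidin donor/nickel chelate acceptor beads (10 ug/mL final), 30 min dark, luminescence read.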
G9a inh – inhibitors of human histone lysine methyltransferase G9a | Q96KQ7 | G9a H3K9 monomethylation, AlphaScreen, 2 h | Potency, µM (highest dose often 102 µM), without a hit: top-dose activity, negative = inhibition, most hits filed as inhibitors | 350,000 compounds, 8.8% hits | AID 504332; also: % is scaled to controls: 0 for no effect and ±100 for the full control effect; nearly all actives have a fitted effect of over 75% in size
Target sequence (Q96KQ7 913-1193 limits assumed): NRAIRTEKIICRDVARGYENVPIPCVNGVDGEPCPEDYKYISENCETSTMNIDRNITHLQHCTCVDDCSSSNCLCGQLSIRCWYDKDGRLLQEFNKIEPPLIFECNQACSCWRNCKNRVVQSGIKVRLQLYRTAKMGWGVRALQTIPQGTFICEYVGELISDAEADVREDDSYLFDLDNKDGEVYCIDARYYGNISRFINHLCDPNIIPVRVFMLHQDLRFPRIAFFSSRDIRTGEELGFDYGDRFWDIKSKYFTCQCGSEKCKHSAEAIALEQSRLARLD
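Methyltransferase reactions run at room temperature for 2 h (20 nM enzyme, 500 nM biotin-H3K9 peptide, 20 uM SAM) after a 15 min compound preincubation; product detected by AlphaScreen beads and anti-H3K9me1 antibody.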
JMJD2A Tudor – blocks the human JMJD2A Tudor domain | AlphaScreen JMJD2A-Tudor / H3K4me3 peptide binding | Potency, µM (titrated, usually from 114 µM), inactives show at the highest dose activity change, negative = inhibition, hits mostly inhibitors | 390,000 compounds, 4.4% hits; also: % is scaled to controls: 0 for no effect and ±100 for the full control effect; nearly all actives have a fitted effect of over 50% in size
BAZ2B block – blocks human BAZ2B. Q9UIF8. AlphaScreen BAZ2B-H3K14Ac peptide displacement. Potency, µM (top dose mostly 114 µM), for inactives: top-dose activity change, negative = inhibition, actives largely listed as inhibitors. 360,000 compounds, 4.4% hits. AID 504333; also: % is scaled to controls: 0 for no effect and ±100 for the full control effect; nearly all actives have a fitted effect of over 60% in size
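AlphaScreen displacement: compounds (up to 110uM) incubated 30 min at room temperature with a preformed 50 nM BAZ2B/50 nM biotinylated H3K14Ac peptide complex in PBS pH 7.4 with Tween-20. Donor and acceptor beads at 10 ug/mL final added, 20 min light-protected before reading.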
GLS inh – inhibitors of human glutaminase (GLS). O94925. GLS enzymatic activity, qHTS titration. Potency, µM (top dose mostly 45.5 µM), inactives show top-dose activity change, negative = inhibition, actives largely listed as inhibitors. 410,000 compounds, 0.21% hits; also: % is scaled to controls: 0 for no effect and ±100 for the full control effect
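Coupled fluorescence readout: glutamate oxidase/HRP/Amplex Red detect glutamate formed by hKGA from L-glutamine (1 mM solution added). Buffer 45 mM KH2PO4 pH 8.2, 0.02% Tween-20; reads at t0 and 30 min RT.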
Active calls of the source: *; [ ] = another dose, or the depositor's remark. Calls follow the shape of the dose curve; as a rule, active = well fitted curve in the direction sought with a large enough effect; inconclusive = small, poorly fitted or top-dose-only effect, or another doubt; inactive = no such curve, though single readings can be large; an effect the other way counts as inactive or inconclusive. Potency is read from the fitted curve at half-maximal effect.

What do the screens show for `CCCCn1c(-c2ccc(S(=O)(=O)N3CCOCC3)cc2)csc1=Nc1ccccc1`?
HP1b chromo inh: inconclusive; G9a inh: 5.62µM*; JMJD2A Tudor: inconclusive; BAZ2B block: inconclusive; GLS inh: 2.9%

How did Cn1c(O)c(N=NC(=O)C2COc3ccccc3O2)c2ccccc21 (centres undefined) do in these assays?
HP1b chromo inh: inconclusive; G9a inh: 1.2%[12.7 µM]; JMJD2A Tudor: inconclusive; BAZ2B block: -36.2%; GLS inh: -1.1%

Results for CCN(CC)CCC(c1cc(OC)c(OC)c(OC)c1)c1c(OC)cc(OC)c2c1OC(=O)CC2c1ccc(N(C)C)cc1 (centres undefined) ?
HP1b chromo inh: -32.8%; JMJD2A Tudor: 31.6µM*

Results for COc1cc(-c2nc3cccc(C)n3c2Nc2ccc3c(c2)OCCO3)ccc1O ?
HP1b chromo inh: -6.3%; G9a inh: inconclusive; JMJD2A Tudor: -33.7%; GLS inh: 0.8%

How did Cc1ccc(OCC(=O)Nc2ccc([N+](=O)[O-])cc2)cc1 do in these assays?
HP1b chromo inh: 32.6%; G9a inh: -2.6%; JMJD2A Tudor: -8.3%; BAZ2B block: -2.6%; GLS inh: 1.8%

How did CCN1CCc2nc(N)oc2CC1 do in these assays?
HP1b chromo inh: 47.1%; G9a inh: 23.8µM*; JMJD2A Tudor: -7.9%; BAZ2B block: 6.2%; GLS inh: -8.5%

What do the screens show for `OC(CN1CCCC1)Cn1ccc2ccccc21` (centres undefined)?
HP1b chromo inh: 23.3%; G9a inh: 14.1µM*; JMJD2A Tudor: 20µM*; BAZ2B block: 50.1µM*; GLS inh: -2.3%

What do the screens show for `O=S(=O)(c1ccc(S(=O)(=O)N(Cc2ccccc2)Cc2ccco2)cc1)N1CCCC1`?
HP1b chromo inh: 18.9%; JMJD2A Tudor: -9.4%; GLS inh: -3.5%

Results for Nc1ncnc2c1ncn2C1OCC(O)C1O (centres undefined) ?
GLS inh: -0.1%

Results for COC(=O)Cc1ccc(NC(=O)c2ccc3c(c2)C(=O)N(Cc2ccco2)C3=O)cc1 ?
HP1b chromo inh: 30.0%; JMJD2A Tudor: -2.8%; BAZ2B block: -2.3%; GLS inh: -1.7%

Results for O=C(Nc1ccc2c(c1)OCCO2)c1[nH]c(C(F)(F)F)nc1-c1ccccc1 ?
GLS inh: 13.2%

How did CC(NC(=O)Cn1cc(C(=O)C2CC2)c2ccccc21)c1ccccc1 (centres undefined) do in these assays?
HP1b chromo inh: -5.4%; G9a inh: 16.3%[59 µM]; JMJD2A Tudor: 79.4µM*; BAZ2B block: 9.0%; GLS inh: 0.5%

What do the screens show for `COCCNc1c2c(nc3ccccc13)CCC2`?
HP1b chromo inh: 8.9%; G9a inh: -10.2%; JMJD2A Tudor: -4.1%; BAZ2B block: 3.2%; GLS inh: -2.7%

What do the screens show for `Cc1c(C#N)c(O)[nH]c(=O)c1N=Nc1ccc(Br)cc1C(=O)O`?
HP1b chromo inh: -4.9%[57 µM]; G9a inh: 44.7µM*; JMJD2A Tudor: inconclusive; BAZ2B block: inconclusive; GLS inh: -0.4%

Results for CC(C)(C)c1ccc(-c2n[nH]c(=S)n2Cc2ccccc2)cc1 ?
HP1b chromo inh: 30.0%; G9a inh: -39.4%; JMJD2A Tudor: -4.2%; BAZ2B block: -10.8%; GLS inh: 0.0%

How did O=C(Nc1nnc(SCCN2CCOCC2)s1)C1CC(=O)N(c2ccccc2)C1 (centres undefined) do in these assays?
HP1b chromo inh: 36.2%; G9a inh: 44.7µM*; JMJD2A Tudor: -16.9%; BAZ2B block: -0.8%; GLS inh: 2.7%

Screening data from PubChem BioAssay.
